# Experimental data: PubChem BioAssay AID1645870 (National Center for Advancing Translational Sciences (NCATS), 2021)
# Where “and” joins values, the source holds several entries; their conditions need not be identical. Equal entries are not always repeated. Screen size: about 59,000 compounds; about 1,500 (2.5%) were called active. About 10% were inconclusive and are not listed. The list comes from a sample in which actives are over-represented; it also holds similar structures and randomly drawn compounds. Values without a mark were called inactive. The call rests on the fitted dose curve; in most records, active means well fitted inhibition curve with a large enough effect; inconclusive means small, poorly fitted or top-dose-only effect; inactive means flat fitted curve, though single readings scatter.
# Target: N-terminal Xaa-Pro-Lys N-methyltransferase 1 (Homo sapiens) (UniProt Q9BV86)
# Sequence (Q9BV86 whole entry, looked up): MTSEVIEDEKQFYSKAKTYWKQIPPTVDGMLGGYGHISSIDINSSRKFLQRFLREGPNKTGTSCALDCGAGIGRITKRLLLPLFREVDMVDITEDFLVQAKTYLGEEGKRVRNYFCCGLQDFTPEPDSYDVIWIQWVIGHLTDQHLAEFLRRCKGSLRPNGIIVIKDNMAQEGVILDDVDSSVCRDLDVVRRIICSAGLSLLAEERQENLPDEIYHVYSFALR
# Experiment: Primary qHTS for Inhibitors of N-terminal methyltransferase 1 (NTMT1): MTaseGlo Assay; further: nearly all actives have a fitted effect of over 65% in size;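 on activity change, negative = inhibition: plate controls were DMSO vehicle for no effect and no enzyme for full effect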
# Details: NTMT1 MTase-Glo SAH luminescence, purified enzyme; series mostly up to 114 µM; activity change, negative = inhibition: at the top concentration
# Description: Assay Submitter (PI): Rong Huang Ph.D.
# Purdue University, West Lafayette, IN 47907
# The N-terminal methytransferase 1 is the first methyltransferase that methylates protein alpha-N-amines and plays an important role in regulating cell mitosis, chromatin interactions and DNA repair. It is observed to be over-expressed in various cancer patient tissues like malignant melanoma and colorectal cancer tissues. Knockdown of NTMT1 in cancer cells causes cell mitotic defects and enhances sensitivity to DNA damaging chemotherapeutics. […] These critical cellular processes in which NTMT1 is implicated, coupled with emerging links to cellular dysfunction, strengthen the inference that NTMT1 is a compelling novel anticancer target. Progress have been made in understanding the molecular properties of NTMT1 and the biological consequences of protein alpha-N-terminal methylation, but there are no specific small molecule probes available for NTMT1 to fully characterize its MTase activity. To address this unmet need, a panel of assay is created and established to enable quantitative high-throughput screening (qHTS) for novel, potent, and selective small molecule NTMT1 inhibitors. Two orthogonal qHTS that use different reagents (ThioGlo vs. MTaseGlo) are developed for primary robotic screening against the NCATS chemical library of more than 400,000 small molecules. Identified inhibitors are reacquired, validated, and further characterized.
# MTaseGlo Assay is a luminescence screen that measure the activity of methyltransferases based on the reaction product S-adenosyl homocysteine (SAH). The substrate SAM is converted to SAH upon enzyme activation. MTase-Glo reagent and detection solution convert SAH to ATP and measure the light from the luciferase reaction.
# Materials: NTMT1 enzyme, substrate SPKRIA, control peptide RCC1-6 is provided by the Huang laboratory.
# SEQUENCE No. (e.g., 1, 2, 3, etc.); […] (e.g., Cells, Incubation, Reagent, etc.); VALUE; DESCRIPTION
# 1; Enzyme; 3 uL; Dispense enzyme mixture (final concentrations of 125 nM NTMT1 and 100 uM SAM) into Greiner 1536-well white / solid bottom assay plate (Greiner Bio One, Monroe, NC).
# 2; Compounds; 23 nL; Compounds and controls were transferred via a Kalypsys Pin Tool (Wako USA) equipped with a 1536-slotted pin array (Wako Automation, Richmond, VA)
# 3; Incubation; 15 min; Incubate at room temperature
# 4; Substrate; 1 uL; Dispense 1 uL of substrate at final concentration of 1 uM. Buffer solution was dispensed in control wells. The assay plate was covered with metal lids.
# 5; Incubation; 30 min; Incubate at room temperature, protected from lights.
# 6; Reagent; 1 uL; Dispensed 5x MTase-Glo detection reagent (R) into the assay plate. The plate was covered with metal lids.
# 7; Incubation; 30 min; Incubate the assay plates at room temperature in the dark to allow for SAH to be converted to ADP.
# 8; Reagent; 5 uL; Dispense 5 uL of 1x MTase-Glo Detection Solution (R) to allow for ADP to be converted to ATP which was then detected with a luciferase reaction.
# 9; Centrifuge; 15 sec; Centrifuge the assay plate for 15 seconds at 1000 RPM.
# 10; Incubation; 30 min; Assay plates were incubation at room temperature in the dark.
# 11; Detection; Luminescence; Plates were read on ViewLux detector (PerkinElmer). Data were normalized to no-enzyme (0% activity) and no-inhibitor (DMSO; 100%) controls, and the resulting percent inhibition data were fitted to a 4-parameter Hill equation using GraphPad Prism.
# Potency means the concentration at half of the fitted maximal effect.
SMILES,Potency,"activity change, negative = inhibition"
O=C(CNC(=O)c1ccc(Cl)c(C(F)(F)F)c1)OC(C(=O)Nc1cc(C(F)(F)F)ccc1Cl)c1ccccc1 (configuration not stated),,6.81%
CN1CC[C@H](c2c(O)cc(O)c3c(=O)cc(-c4ccccc4Cl)oc23)[C@H](O)C1,31.6 µM (active),
COc1cc2ncnc(Nc3cccc(Cl)c3F)c2cc1OC(=O)N1CCN(C)C[C@H]1C,35.5 µM (active) and 39.8 µM (active),
Fc1ccccc1-c1ccc(Nc2nc(-c3ccncc3)nc3ccccc23)cc1F,,-11.3% [at 57.5 µM]
Cc1cc(N[S+](=O)([O-])c2ccc(NC(=O)Cc3ccc(F)c(C(F)(F)F)c3)cc2)no1,,11.7%
CN(C)C/C=C/C(=O)Nc1ccc(C(=O)N2CCC[C@@H](Nc3ncc(Cl)c(-c4c[nH]c5ccccc45)n3)C2)cc1,,-19.5%
FC(F)(F)c1cccc(N2CCN(C(=S)Nc3ccncc3)CC2)c1,,-12.1%
COc1cc2c(cc1OC)CN(CCc1ccc(-n3nnc(-c4cc(OC)c(OC)cc4NC(=O)c4cc(=O)c5ccccc5o4)n3)cc1)CC2,,-7.78% [at 1.07 µM]
COc1cc(Nc2nc(-c3ccc(OC)c(OC)c3)nc3ccccc23)cc(OC)c1,,-8.03%
Cn1c2cc(B(O)O)sc2c2cnn(Cc3ccccc3F)c(=O)c21,,17.4%
OC1CCC(Nc2nc(-c3ccccc3)nc3[nH]ccc23)CC1 (configuration not stated),,-2.56% [at 57.5 µM]
O=C1COc2cc([S+](=O)([O-])Nc3ccc(Cl)c(Cl)c3)c(Cl)cc2N1,,-15.7% [at 57.5 µM]
COC(=O)c1ccccc1NC(=O)c1ccc(C#N)cc1,,-1.32%
CCc1ccc(NC(=O)c2cnn3c(C)cc(-c4ccccc4)nc23)cc1,,-14.4%
CCOc1ccccc1C(=O)Nc1ccc(S(=O)(=O)N2CCCCC2c2cccnc2)cc1 (configuration not stated),79.4 µM (active),
O=C(Nc1cc(Cc2ccccc2)ccn1)c1ccc(-c2cccc([N+](=O)[O-])c2)o1,,9.38%
C=C1C[C@@H]2CC[C@@]34C[C@H]5O[C@H]6[C@@H](O3)[C@H]3O[C@H](CC[C@@H]3O[C@H]6[C@H]5O4)CC(=O)C[C@@H]3[C@@H](OC)[C@@H](C[C@H](O)CN)O[C@H]3C[C@H]3O[C@@H](CC[C@@H]1O2)C[C@@H](C)C3=C,,19.2% [at 29.8 µM]
O=S(=O)(NC1CCN(S(=O)(=O)c2ccc3c(c2)OCCO3)CC1)c1c(F)cccc1F,,0.994%
O=C(CSc1ncc(CO)n1Cc1ccc(Cl)cc1)NCc1ccc(F)cc1,,-15.8%
CC1=C(C(=O)Nc2ccccc2C)C(c2ccccc2Br)N=C(Nc2nc3ccccc3o2)N1 (configuration not stated),,10.4%
COc1ccc(C(=O)N(Cc2ccccc2)Cc2ccc(OC)c(COc3ccc(NC(C)=O)cc3)c2)c(O)c1,,-0.368%
O=C(Nc1ccc(S(=O)(=O)Nc2nccs2)cc1)C1CC(OCc2ccccc2)C1 (configuration not stated),,3.69%
O=S(=O)(c1ccc2c(c1)OCCO2)N1CCN(S(=O)(=O)c2cc(F)ccc2F)CC1,,0.151%
O=c1c2ccccc2nc2sc(Nc3ccc(Oc4ccccc4)cc3)nn12,,6.69%

SMILES,Potency,"activity change, negative = inhibition"
CCCCc1nn2c(=O)cc(COC(=O)c3cccc(NC(=O)COc4ccccc4)c3)nc2s1,,12.9%
Cc1ccc(S(=O)(=O)Nc2ccccc2C(=O)Nc2ncc(-c3ccccc3)s2)cc1,,19.6%
COc1ccc(NC(=O)c2cnn3c(C)cc(C)nc23)cc1OC,,-0.855%
Cc1ccc(-c2cc(C(=O)Nc3cccc(Cl)c3)c3ccccc3n2)cc1C,,0.0238%
Cc1cn(CCN2CCN(c3ccccc3-c3cc(C#N)cc(C(=O)NCCCN4CCCC4)c3)CC2)c2ccccc12,50.1 µM (active),
O=C(Nc1ccc2ccccc2c1)Nc1nnc(-c2ccc(O)cc2)s1,inactive,
Cc1ccc(CNc2ccc(N3CCCCC3)cc2)cc1,,-28.2%
OCc1cnc(SCc2ccc(F)cc2)n1Cc1ccc(F)cc1,89.1 µM (active),
Cc1ccc(OCCn2c(CCNC(=O)c3ccccc3C(F)(F)F)nc3ccccc32)cc1,,7.93%
COc1ccc(C(CC(=O)N2CC(C)CC(C)C2)c2c(O)cc(OC)cc2OC)cc1 (configuration not stated),,-7.84% [at 228 µM]
Clc1cccc(-n2ncc3c(NCCc4ccccc4)ncnc32)c1,,-0.791%
Cc1cc(NS(=O)(=O)c2cc3c(cc2F)NC(=O)CC3)ccc1F,inactive,
O=C(CSc1nnc(-c2cccc([S+](=O)([O-])N3CCCC3)c2)n1-c1ccccc1)Nc1cccc(C(F)(F)F)c1,,2.04%
CCOc1ccc(CCNC(=O)c2cc3sccc3n2CCN2CCOCC2)cc1OCC,,-2.87%
Cc1ccc(-n2ncc3c(NCCCn4ccnc4)ncnc32)cc1Cl,44.7 µM (active),
O=C(Cc1ccccc1)Nc1sc2c(c1C(=O)Nc1ccc(Br)cc1)CCC2,,12.1%
CC[C@H](Nc1ncnc2nc[nH]c12)c1oc2ccccc2c(=O)c1-c1cccc(F)c1,,9.83%
C=CCNc1oc(-c2cccnc2)nc1C#N,,19.4%
CCOc1ccc(NC(=O)c2c(NCc3cccc(OC)c3OC)sc3c2CCC3)cc1,,-2%
Cc1ccc(C)c(N2CCN(CCCNC(=O)Nc3ccc(Cl)cc3)CC2)c1,,-18.2%
CCN(CCCNC(=O)c1cc2c(=O)n(CC)c3ccccc3c2s1)Cc1ccccc1,79.4 µM (active),
CN(C)[S+](=O)([O-])c1ccc(-c2ccc(=O)n(CC(=O)NCCc3ccccc3)n2)cc1,,4.09%
N#Cc1ccc(OC2=NS(=O)(=O)c3ccccc32)cc1,,11.6%
